Screens: PubChem BioAssay, National Center for Advancing Translational Sciences (NCATS)
Compounds with a hit are over-represented: about 19% of the library has one in this group of screens.
TDP1 cell CPT = DT40-hTDP1 cell growth loss with CPT; chicken DT40 Tdp1-/-;hTDP1 cells + 20 nM CPT, ATP luminescence, 48 h; AID 686979; 420,000 tested, 12% active; Potency, µM (top dose mostly 46.2 µM), inactives show at the top dose activity change, negative = growth inhibition, most hits filed as inhibitors; note: potency is the fitted concentration of half-maximal effect; nearly all actives have a fitted effect of over 55% in size
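Chicken DT40 Tdp1-/- cells complemented with human TDP1, 400 cells/well, exposed to compounds plus 20 nM camptothecin for at least 48 h at 37 C; viability read as ATP content by CellTiter-Glo luminescence.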
HT1080-NT tox = kills 2HG-producing HT-1080-NT fibrosarcoma cells. HT-1080-NT fibrosarcoma viability, CellTiter-Glo ATP luminescence, 48 h. Potency, µM (highest dose often 46.1 µM), inactives show top-dose activity, negative = less viability, most hits filed as cytotoxic. 360,000 tested, 1.6% active;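 note: NT is the 2HG producing partner of a matched IDH1 knockdown line; potency is the fitted concentration of half-maximal effect; 0% = DMSO-treated cells and -100% = media-only wells without cells; nearly all actives have a fitted effect of over 55% in size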
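Luminescent CellTiter-Glo readout after 48 hours of compound exposure at 37 degrees C defined viability of HT-1080-NT cells. Activity was normalized to DMSO wells and cell-free media wells; concentration-response curves were fitted and assigned curve classes.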
HT1080 IDH1KD tx = toxicity to HT-1080 IDH1 knockdown cells (counter line). HT-1080 IDH1 knockdown viability, ATP luminescence, 48 h. Potency, µM (top dose mostly 46.1 µM), inactives show top-dose activity, negative = toxicity, hits mostly cytotoxic. 360,000 tested, 2% active;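 note: potency is the fitted concentration of half-maximal effect; 0% = DMSO wells and -100% = cell-free medium wells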
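Viability of IDH1-knockdown HT-1080 fibrosarcoma cells was assessed by CellTiter-Glo after 48 h at 37 °C with titrated compound; concentration-effect curves were classified by fit quality and response size.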
IL-1B inflam inh = blocks inflammasome-driven IL-1 beta release; THP-1 LPS/ATP IL-1B secretion, AlphaLISA, 16 h; active compounds read low; activity change, % at 57.5 µM; 360,000 tested, 4.7% active; in the data active = activity change below about -50%; inconclusive = mostly about -30% to -49%
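Secreted IL-1B measured by AlphaLISA bead assay after 16 h compound exposure of THP-1 cells; compounds (final up to 57.5 uM) added 1 h before LPS (250 ng/mL) and ATP (1.25 mM) stimulation; lower signal means less secretion.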
ELG1 DNA repair = blocks ELG1-dependent DNA repair in HEK293T cells; HEK293T ELG1-luciferase reporter, luminescence, 16 h; DNA damage induced by 5-fluorouridine; Potency, µM (series often up to 46.1 µM), without a hit: at the top dose activity change, negative = inhibition, usual class: inhibitors; 330,000 tested, 2.3% active; note: potency is the fitted concentration of half-maximal effect; nearly all actives have a fitted effect of over 55% in size
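Cells (2,000 per well) received 5-fluorouridine plus test compound or DMSO and were incubated 16 hr at 37 °C, 5% CO2. Luciferase activity was read by luminescence 30 min after ONE-Glo addition; signal suppression marked inhibition of damage-induced ELG1 function.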
DT40 TDP1 no CPT = qHTS for Inhibitors of human tyrosyl-DNA phosphodiesterase 1 (TDP1): qHTS in cells in absence of CPT. Potency, µM (titrated, usually from 46.2 µM), without a hit: top-dose activity change, negative = growth inhibition, usual class: inhibitors. DT40 Tdp1-/- hTDP1 cells, no CPT, ATP luminescence, 48 h. 420,000 tested, 15% active; note: potency is the fitted concentration of half-maximal effect; nearly all actives have a fitted effect of over 55% in size
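Readout: luminescence from CellTiter-Glo after 30 min in the dark at RT. Cells: DT40 Tdp1-/- with stable hTDP1, 400/well. Exposure: compounds alone, ≥48 hr, 37 °C.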
* marks the source's active call; other numbers are inactive results; ? = inconclusive; · = no result given. Unless noted, calls come from the whole dose curve; as a rule, active = well fitted curve in the direction sought with a large enough effect; inconclusive = small, poorly fitted or top-dose-only effect, or another doubt; inactive = no such curve, though single readings can be large; an effect the other way counts as inactive or inconclusive. Unless noted, % is set by controls: 0 for no effect and ±100 for the full control effect.

SMILES	TDP1 cell CPT	HT1080-NT tox	HT1080 IDH1KD tx	IL-1B inflam inh	ELG1 DNA repair	DT40 TDP1 no CPT
O=C(NCc1ccccc1)c1cc(C2CCCCN2C(=O)c2ccc(Cl)cc2)on1 (stereo unspecified)	?	17%	10%	-6	·	?
CCN(CC)CCn1c(=N)n(CC(O)COc2ccccc2C)c2ccccc21 (stereo unspecified)	8.2µM*	·	·	·	·	2.6µM*
O=C(Cn1cnc2c(cnn2-c2ccccc2)c1=O)N1CCOCC1	-7%	16%	10%	0	-9%	-9%
COc1ccc([N+](=O)[O-])cc1NC(=O)C(C)Sc1nc(-c2ccccc2)cs1 (stereo unspecified)	18µM*	0%	-2%	10	-20%	?
COc1ccc(CCN2C(=O)NC(NS(=O)(=O)c3ccccc3)(C(F)(F)F)C2=O)cc1OC (stereo unspecified)	2%	15%	18%	14	-10%	4%
Nc1nc2c(ncn2C2OC(COC(=O)c3ccccc3)C(OC(=O)c3ccccc3)C2OC(=O)c2ccccc2)c(=O)[nH]1 (stereo unspecified)	?	·	·	·	·	21µM*
COc1ccc(C(C)(NC(C)=O)c2nc(-c3cccc(NC(C)=O)c3)cs2)cc1 (stereo unspecified)	?	23%	10%	20	·	?
Cc1ccc(OCc2cc(C(=O)NCc3cc(F)ccc3C)no2)cn1	16µM*	-14%	-7%	-2	?	?
Cn1c(C(=O)NCCc2ccccc2)cc2sc(Cl)cc21	-18%	·	·	·	·	-18%
COc1ccc(/C=C(/NC(=O)c2ccc(Br)o2)C(=O)Nc2cccc(C(=O)O)c2)cc1	3%	-3%	2%	-14	·	-2%
Cc1nnc(SCC(=O)NCc2cccc(F)c2)c2nn(-c3ccccc3)c(C)c12	8.2µM*	·	·	·	·	7.3µM*
C#CCOCCOCCOCCNc1nc(N2CCN(C(=O)CCCCCCCCCCNC(=O)Cn3cc(C[C@@H](C)O)nn3)CC2)nc(N2CCN(C(=O)CCCCCCCCCCNC(=O)[C@H](CCCCN)n3cc(C[C@@H](C)CC)nn3)CC2)n1	16µM*	?	21µM*	-77*	?	21µM*
O=C1CCCN1CC(O)CS(=O)(=O)Cc1ccc(Cl)c(Cl)c1 (stereo unspecified)	-1%	7%	5%	0	9%	4%
CC(=O)N1c2ccc(S(=O)(=O)N3CCCC3)cc2CC1C(=O)NC(C)C (stereo unspecified)	-3%	5%	-2%	12	-1%	1%
CC(C)(C)[C@H]1COC(=O)[C@@H](Cc2ccc(F)cc2)CC/C=C/C[C@@H](CC(=O)N[C@H](CO)Cc2ccccc2)C(=O)N1	8.2µM*	-17%	-7%	-24	-12%	18µM*
CCc1ccccc1-n1c2c(cc(-c3nc(-c4ccc(Cl)cc4)cs3)c1=O)C(=O)CC(C)(C)C2	-12%	·	·	·	·	-23%
CCN(CC)C(=O)c1[nH]cnc1C(=O)N[C@@H](C)C(=O)OCc1ccccc1	?	11%	9%	-5	-5%	10µM*
COc1ccccc1CNC(=O)c1c[nH]c2ccc(S(=O)(=O)Nc3cc(C)cc(C)c3)cc2c1=O	?	·	·	·	·	21µM*
C/C(=N\NC(=O)c1nnn(-c2nonc2N)c1-c1cccs1)c1cccc(O)c1	19%	16%	0%	-1	-19%	-12%
c1ccc(CSc2nc3ncccn3n2)cc1	12%	2%	5%	30	?	17%
CSc1ccc(/C=C/c2ccnc3ccccc23)cc1	8%	·	·	·	·	-5%
Cc1cc(C)c(S(=O)(=O)NCCC2CCCN2C)c(C)c1 (stereo unspecified)	-28%	-11%	-12%	0	-1%	4%
COc1ccc(C(=O)CSc2nc(-c3ccccn3)nc(C)c2Cl)cc1	?	?	?	-12	16µM*	?
COc1cc(NC(=O)Nc2nc(C(N)CCc3ccccc3)cs2)cc(OC)c1OC (stereo unspecified)	?	18µM*	?	?	·	7.3µM*
Cc1ccc(-c2noc(-c3ccc(NCc4ccco4)c([N+](=O)[O-])c3)n2)cc1	-9%	·	·	·	·	-5%
SMILES	TDP1 cell CPT	HT1080-NT tox	HT1080 IDH1KD tx	IL-1B inflam inh	ELG1 DNA repair	DT40 TDP1 no CPT
COc1ccccc1C(=O)Nc1ccc2oc(-c3ccc(F)cc3)nc2c1	18µM*	-3%	-10%	16	?	?
COc1ccccc1CNC(=O)CCCn1c(=O)c2ccccc2n(Cc2ccccc2F)c1=O	9.2µM*	·	·	·	·	7.3µM*
COC(=O)c1ccc2c(=O)n(CCCCCC(=O)NCCNC(C)=O)c(=O)[nH]c2c1	?	1%	-2%	-2	3%	-4%
COc1ccccc1/C=C/C=N/NC(=O)CCn1cnc2ccccc21	16µM*	10µM*	15µM*	-7	?	10µM*
CCOc1ccccc1-c1nc(-c2ccc(NC(=O)c3ccc(Br)o3)cc2)no1	23µM*	?	?	-18	?	?
C/C(=N/NC(=O)c1nnn(-c2nonc2N)c1-c1ccccc1)c1ccc2c(c1)OCO2	4%	-4%	-12%	-86*	-28%	-10%
O=C(c1cnn2c(C(F)F)cc(-c3ccccc3)nc12)N1CCOCC1	-23%	4%	0%	7	-9%	8%
FC(F)Oc1ccc(NC(=S)N2CCc3ccccc32)cc1	-7%	-8%	-12%	-61*	-3%	?
CCOC(=O)c1cc(C)n(CC2CCC(C(=O)Nc3ccc(Cl)cc3)CC2)c1C (stereo unspecified)	18µM*	·	·	·	·	12µM*
COc1ccc(NC(=S)N(CCC(C)C)C2CCN(C(C)C)CC2)cc1	?	-4%	2%	?	-12%	-18%
CC(=O)/C(N=Nc1cc2c(c([N+](=O)[O-])c1C)C(C)(C)CC2(C)C)=C(\C)O	?	12%	14%	-5	?	18µM*
CC(Oc1cc2oc(=O)c3c(c2cc1Cl)CCC3)C(=O)NCCN1CCOCC1 (stereo unspecified)	-12%	-1%	0%	?	18%	-1%
CC(C)(C)NC(=O)C(c1ccncc1)N(Cc1ccco1)C(=O)c1ccc(-c2ccccc2)[nH]1 (stereo unspecified)	?	18µM*	18µM*	39	?	?
CC(NC(=O)c1ccc2c(c1)sc1nc(-c3ccccc3)cn12)C12CC3CC(CC(C3)C1)C2 (stereo unspecified)	-17%	·	·	·	·	-17%
